Laboratory results: PubChem BioAssay (EPA / NIEHS)
Inconclusive results are not listed. Calls of active or inactive are those of the source. How the source made its calls: active means hit-call score of the fitted dose curve at least 0.9, where 1 is the maximum; inconclusive means response in the unintended direction; inactive means score below 0.9.

Read-out: sulfotransferase (SULT2A), SULT2A1 (gene 6822)
Assay: CLD_SULT2A_48hr: CellzDirect (CLD) Gene Expression Assay for sulfotransferase (SULT2A) at 48 hours (AID 2283710);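 further: hits raise SULT2A1 transcript above the 0.2% DMSO vehicle baseline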
Protocol: CLD_48hr is a cell-based, multiplexed-readout assay that uses hepatocyte, a human liver primary cell, with measurements taken at 48 hours after chemical dosing in a 96-well plate.CLD_SULT2A_48hr is one of 16 assay component(s) measured or calculated from the CLD_48hr assay. It is designed to make measurements of mRNA induction, a form of inducible reporter, as detected with chemiluminescence signals by Quantitative Nuclease Protection Assay (qNPA) technology.Data from the assay component CLD_SULT2A_48hr was analyzed at the endpoint, CLD_SULT2A_48hr, in the positive analysis fitting direction relative to DMSO as the negative control and baseline of activity. Using a type of inducible reporter, gain-of-signal activity can be used to understand changes in the reporter gene as they relate to the gene SULT2A1. Furthermore, this assay endpoint can be referred to as a primary readout. To generalize the intended target to other relatable targets, this assay endpoint is annotated to the transferase intended target family, where subfamily is sulfotransferase.
Human hepatocyte cultures were treated daily for two consecutive days with fresh dosing solutions containing appropriate concentrations of the 320 ToxCast chemicals (chemical identities were blinded to CellzDirect and other ToxCast collaborators), vehicle control (0.2% DMSO), and positive control inducers as summarized in Table 1. Due to the large number of treatment groups and chemicals examined, the ToxCast chemicals were divided into two groups (spanning two independent cultures of hepatocytes from separate donor preparations (Hu778: ToxCast plates 1 and 2; Hu776: ToxCast plates 3 and 4). Each preparation of human hepatocyte cultures was treated with respective vehicle control, medium only control, set of six positive controls/reference chemicals for the five hepatic receptor pathways, and a subset of eight of the ToxCast chemicals (indoxacarb, pyrithiobac-sodium, norflurazon, cyhalofop-butyl, methomyl, thiram, acetochlor, and propiconazole). These replicate data, coupled with internal replicates designed within the blinded ToxCast chemical library, provided additional data to evaluate interindividual differences between hepatocyte preparations and their potential impact on chemical profiles.Cell morphology and integrity were evaluated using phase-contrast microscopy as an indicator of hepatocyte cell health (Tyson & Green, 1987). Cultures for each treatment group (i.e., media, vehicle [0.2% DMSO], positive control inducers [multiple concentrations], and the ToxCast chemicals [multiple concentrations]) were observed and cell morphology was assessed relative to vehicle control cultures at each harvest time point (0, 6, 24, or 48 h). […] Images were evaluated at the conclusion of the study to assess changes in cell integrity and account for the effects of chemical exposure on uncharacteristic changes in concentration-dependent gene expression profiles. The results from these determinations of apparent cytotoxicity were annotated (yes/no) alongside the corresponding qNPA data for reference.At the conclusion of each treatment period, hepatocyte cultures (96-well) were washed with 1 volume of HBSS, lysed by addition of 25 ul ArrayPlate lysis buffer (HTG, Tucson, AZ), and 70 ul/well of Denaturation Oil, denatured by incubation at 95C for 10 min, and frozen at approximately -70C until analysis by nuclease protection assay (qNPA) (Roberts et al., 2007). For qNPA analysis, cell lysates were thawed at 50C for approximately 30 min, qNPA probes were added, and samples were incubated at 95C for 10 min to begin the detection process by denaturing the target RNA, dissociating the duplexes and secondary structure hybridization. At the conclusion of the hybridization period, S1 nuclease reagent was added to each sample to digest all nonprotected nucleotides at 50C for 60-90 min. […]

Compound | outcome | AC50
CNC(=O)Oc1ccccc1OC(C)C | inactive | –
CCCN(CCC)c1c([N+](=O)[O-])cc(C(F)(F)F)cc1[N+](=O)[O-] | inactive | –
CN1CSC(=S)N(C)C1 | inactive | –
CC(C)(C)C(O)C(Oc1ccc(Cl)cc1)n1cncn1 (stereo not drawn) | – | 7.18 µM (active)
N#Cc1c(Cl)c(Cl)c(Cl)c(C#N)c1Cl | inactive | –
Clc1ccccc1-c1nnc(-c2ccccc2Cl)nn1 | inactive | –
CC1(C)C(C=C(Cl)Cl)C1C(=O)OC(C#N)c1ccc(F)c(Oc2ccccc2)c1 (stereo not drawn) | inactive | –
O=C(NC(=O)c1c(F)cccc1F)Nc1ccc(OC(F)(F)C(F)OC(F)(F)F)c(Cl)c1 (stereo not drawn) | inactive | –
CCC(C)(NC(=O)c1cc(Cl)c(C)c(Cl)c1)C(=O)CCl (stereo not drawn) | inactive | –
COC(=O)c1ccccc1S(=O)(=O)NC(=O)Nc1nc(C)nc(OC)n1 | inactive | –
Oc1ccc(Cl)cc1Cc1ccccc1 | inactive | –
COC(=O)c1ccccc1S(=O)(=O)NC(=O)N(C)c1nc(C)nc(OC)n1 | inactive | –
CCOC1Oc2ccc(OS(C)(=O)=O)cc2C1(C)C (stereo not drawn) | inactive | –
COc1nn(CSP(=S)(OC)OC)c(=O)s1 | inactive | –
O=[N+]([O-])/N=C1\NCCN1Cc1ccc(Cl)nc1 | inactive | –
CCS(=O)(=O)c1cccnc1S(=O)(=O)NC(=O)Nc1nc(OC)cc(OC)n1 | inactive | –
O=C(O)CCCOc1ccc(Cl)cc1Cl | inactive | –
Cc1[nH]c(=O)n(C(C)(C)C)c(=O)c1Cl | inactive | –
CC(C)(C)C(O)/C(=C\c1ccc(Cl)cc1Cl)n1cncn1 (stereo not drawn) | inactive | –

Compound | outcome | AC50
CCC(C)(C)C(=O)OC1=C(c2ccc(Cl)cc2Cl)C(=O)OC12CCCCC2 | inactive | –
CC1(c2ccc(Oc3ccccc3)cc2)OC(=O)N(Nc2ccccc2)C1=O (stereo not drawn) | – | 1.89 µM (active)
CCN(CC)C(=O)SCc1ccc(Cl)cc1 | inactive | –
CCC(C)Nc1c([N+](=O)[O-])cc(C(C)(C)C)cc1[N+](=O)[O-] (stereo not drawn) | – | 1.14 µM (active)
O=S1OCC2C(CO1)C1(Cl)C(Cl)=C(Cl)C2(Cl)C1(Cl)Cl (stereo not drawn) | inactive | –
CC(C)N(C(=O)COc1nnc(C(F)(F)F)s1)c1ccc(F)cc1 | inactive | –
O=C(Nc1ccccc1)Nc1cnns1 | – | 6.28 µM (active)
Cc1cc(C)nc(NC(=O)NS(=O)(=O)c2ccccc2C(=O)OC2COC2)n1 | inactive | –
COP(=O)(OC)OC=C(Cl)Cl | inactive | –
CNC(=O)/C=C(\C)OP(=O)(OC)OC | inactive | –
C#CCN1C(=O)COc2cc(F)c(N3C(=O)C4=C(CCCC4)C3=O)cc21 | – | 3.49 µM (active)
C[C@H]1[C@H](c2ccc(Cl)cc2)SC(=O)N1C(=O)NC1CCCCC1 | inactive | –
COP(=S)(OC)Oc1ccc([N+](=O)[O-])cc1 | inactive | –
O=C(O)C(F)(F)C(F)(F)C(F)(F)C(F)(F)C(F)(F)C(F)(F)C(F)(F)F | inactive | –
Oc1cc(Cl)ccc1Oc1ccc(Cl)cc1Cl | inactive | –
O=[N+]([O-])c1c(Cl)c(Cl)c(Cl)c(Cl)c1Cl | inactive | –
CCc1ccc(C(=O)NN(C(=O)c2cc(C)cc(C)c2)C(C)(C)C)cc1 | inactive | –
COc1cc(OC)nc(NC(=O)NS(=O)(=O)c2cc(NC=O)ccc2C(=O)N(C)C)n1 | inactive | –
O=S(=O)(O)C(F)(F)C(F)(F)C(F)(F)C(F)(F)C(F)(F)C(F)(F)C(F)(F)C(F)(F)F | inactive | –
